# Data reported in the supplement of paper PMC10037445.
# In all, about 2,900 compounds were measured (“NF-kB SEAP reporter activity, fold change vs agonist alone”: median about 0.99, highest 2% from about 2.6 on). Only a selection was taken, and the highest values are over-represented in it overall.
# Key:
# RAW-Dual [1] = assay: NF-kB SEAP reporter activity, fold change vs agonist alone; higher = enhanced NF-kB activity; conditions: cytotoxicity flag (confluency mask): not cytotoxic
# How it was run: (§1)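 RAW-Dual macrophages were seeded in DMEM at 50,000 cells/well in 384-well plates, given 50 nL of library stock by pin tool, and given a PRR agonist 1 h later. Plates were held at 37 °C, 5% CO2 for 20 hours, after which supernatant was read for IRF by QuantiLuc luminescence and for NF-κB by QuantiBlue absorbance at 620 nm. Reporter activity is expressed as fold change over wells that received agonist alone. A well was called cytotoxic when IncuCyte confluency fell below 70% of agonist controls in both mask sets.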
# RAW-Dual [2] = assay: NF-kB SEAP reporter activity, fold change vs agonist alone; cytotoxicity flag (confluency mask): not cytotoxic; higher = enhanced NF-kB activity
# How it was run: as §1
# [3] = library stock concentration (final ~1000-fold dilution): 10 mM, agonist: Imiquimod (TLR7) […]
# [4] = library stock concentration (final ~1000-fold dilution): 10 mM, agonist: MPLA (TLR4) […]
# [5] = agonist: ODN 1826 (TLR9) 0.5 ug/mL
# [6] = agonist: Pam2CSK4 (TLR2/6) 0.1 ug/mL
# [7] = agonist: Pam3CSK4 (TLR2/1) 0.1 ug/mL
# [8] = library stock concentration (final ~1000-fold dilution): 10 mM water, agonist: Imiquimod (TLR7) […]
# [9] = library stock concentration (final ~1000-fold dilution): 10 mM water, agonist: MPLA (TLR4) […]
smiles,measurement,setting,value
COc1nc(N)nc2c1ncn2C1OC(CO)C(O)C1O (stereo not drawn),NF-kB SEAP reporter activity,RAW-Dual [1]; [3],0.924
same,NF-kB SEAP reporter activity,RAW-Dual [1]; [4],0.994
COc1nc(N)nc2c1ncn2C1OC(CO)C(O)C1O (stereo not drawn) (library stock concentration (final ~1000-fold dilution): 10 mM),NF-kB SEAP reporter activity,RAW-Dual [2]; agonist: LPS (TLR4) 0.1 ug/mL,1.43
same,NF-kB SEAP reporter activity,RAW-Dual [2]; [5],0.996
same,NF-kB SEAP reporter activity,RAW-Dual [2]; [6],1.08
same,NF-kB SEAP reporter activity,RAW-Dual [2]; [7],1.23
CCOc1ccc(CC2NC(=O)CCSSCC(C(=O)N3CCCC3C(=O)NC(CCCN)C(=O)NCC(N)=O)NC(=O)C(CC(N)=O)NC(=O)C(C(C)O)NC(=O)C(C(C)CC)NC2=O)cc1 (stereo not drawn) (library stock concentration (final ~1000-fold dilution): 10 mM water),NF-kB SEAP reporter activity,RAW-Dual [2]; agonist: LPS (TLR4) 0.1 ug/mL,1.22
same,NF-kB SEAP reporter activity,RAW-Dual [2]; [5],1.15
same,NF-kB SEAP reporter activity,RAW-Dual [2]; [6],1.22
same,NF-kB SEAP reporter activity,RAW-Dual [2]; [7],1.02
CCOc1ccc(CC2NC(=O)CCSSCC(C(=O)N3CCCC3C(=O)NC(CCCN)C(=O)NCC(N)=O)NC(=O)C(CC(N)=O)NC(=O)C(C(C)O)NC(=O)C(C(C)CC)NC2=O)cc1 (stereo not drawn),NF-kB SEAP reporter activity,RAW-Dual [1]; [8],0.981
same,NF-kB SEAP reporter activity,RAW-Dual [1]; [9],1.06
COc1cc2c(cc1OC)C(=O)C(CC1CCN(Cc3ccccc3)CC1)C2.Cl (stereo not drawn) (library stock concentration (final ~1000-fold dilution): 10 mM water),NF-kB SEAP reporter activity,RAW-Dual [2]; agonist: LPS (TLR4) 0.1 ug/mL,1.35
same,NF-kB SEAP reporter activity,RAW-Dual [2]; [5],1.16
same,NF-kB SEAP reporter activity,RAW-Dual [2]; [6],1.28
same,NF-kB SEAP reporter activity,RAW-Dual [2]; [7],1.29
COc1cc2c(cc1OC)C(=O)C(CC1CCN(Cc3ccccc3)CC1)C2.Cl (stereo not drawn),NF-kB SEAP reporter activity,RAW-Dual [1]; [8],0.84
same,NF-kB SEAP reporter activity,RAW-Dual [1]; [9],1.08
COC(=O)NC(C(=O)NC(Cc1ccccc1)C(O)CN(Cc1ccc(-c2ccccn2)cc1)NC(=O)C(NC(=O)OC)C(C)(C)C)C(C)(C)C.O=S(=O)(O)O (stereo not drawn) (library stock concentration (final ~1000-fold dilution): 10 mM),NF-kB SEAP reporter activity,RAW-Dual [2]; agonist: LPS (TLR4) 0.1 ug/mL,1.54
same,NF-kB SEAP reporter activity,RAW-Dual [2]; [5],2.67
same,NF-kB SEAP reporter activity,RAW-Dual [2]; [6],1.47
same,NF-kB SEAP reporter activity,RAW-Dual [2]; [7],1.68
COC(=O)NC(C(=O)NC(Cc1ccccc1)C(O)CN(Cc1ccc(-c2ccccn2)cc1)NC(=O)C(NC(=O)OC)C(C)(C)C)C(C)(C)C (stereo not drawn) (library stock concentration (final ~1000-fold dilution): 10 mM),NF-kB SEAP reporter activity,RAW-Dual [2]; agonist: LPS (TLR4) 0.1 ug/mL,1.03
same,NF-kB SEAP reporter activity,RAW-Dual [2]; [5],1.02
same,NF-kB SEAP reporter activity,RAW-Dual [2]; [6],1.11
same,NF-kB SEAP reporter activity,RAW-Dual [2]; [7],0.79
COC(=O)NC(C(=O)NC(Cc1ccccc1)C(O)CN(Cc1ccc(-c2ccccn2)cc1)NC(=O)C(NC(=O)OC)C(C)(C)C)C(C)(C)C (stereo not drawn),NF-kB SEAP reporter activity,RAW-Dual [1]; [4],0.961
CC(C)CC(NC(=O)C(Cc1ccccc1)CC(O)C(Cc1ccccc1)NC(=O)OC(C)(C)C)C(=O)NC(Cc1ccccc1)C(N)=O (stereo not drawn),NF-kB SEAP reporter activity,RAW-Dual [1]; [3],0.843
same,NF-kB SEAP reporter activity,RAW-Dual [1]; [4],1.02
COC(=O)NC(C(=O)NC(Cc1ccccc1)C(O)CN(Cc1ccc(-c2ccccn2)cc1)NC(=O)C(NC(=O)OC)C(C)(C)C)C(C)(C)C.O=S(=O)(O)O (stereo not drawn),NF-kB SEAP reporter activity,RAW-Dual [1]; [3],2.01
same,NF-kB SEAP reporter activity,RAW-Dual [1]; [4],1.56
CC(C)CC(NC(=O)C(Cc1ccccc1)CC(O)C(Cc1ccccc1)NC(=O)OC(C)(C)C)C(=O)NC(Cc1ccccc1)C(N)=O (stereo not drawn) (library stock concentration (final ~1000-fold dilution): 10 mM),NF-kB SEAP reporter activity,RAW-Dual [2]; agonist: LPS (TLR4) 0.1 ug/mL,1.25
same,NF-kB SEAP reporter activity,RAW-Dual [2]; [5],0.998
same,NF-kB SEAP reporter activity,RAW-Dual [2]; [6],0.929
same,NF-kB SEAP reporter activity,RAW-Dual [2]; [7],0.958
CC(C)C1=CC2=CCC3C(C)(C(=O)O)CCCC3(C)C2CC1 (stereo not drawn) (library stock concentration (final ~1000-fold dilution): 10 mM),NF-kB SEAP reporter activity,RAW-Dual [2]; agonist: LPS (TLR4) 0.1 ug/mL,0.876
same,NF-kB SEAP reporter activity,RAW-Dual [2]; [5],0.965
same,NF-kB SEAP reporter activity,RAW-Dual [2]; [6],1.03
same,NF-kB SEAP reporter activity,RAW-Dual [2]; [7],0.83
CC(C)C1=CC2=CCC3C(C)(C(=O)O)CCCC3(C)C2CC1 (stereo not drawn),NF-kB SEAP reporter activity,RAW-Dual [1]; [4],1.07
CC(C)CC(=O)NC(C(=O)NC(C(=O)NC(CC(C)C)C(O)CC(=O)NC(C)C(=O)NC(CC(C)C)C(O)CC(=O)O)C(C)C)C(C)C (stereo not drawn),NF-kB SEAP reporter activity,RAW-Dual [1]; [3],1.01
same,NF-kB SEAP reporter activity,RAW-Dual [1]; [4],1
CC(C)CC(=O)NC(C(=O)NC(C(=O)NC(CC(C)C)C(O)CC(=O)NC(C)C(=O)NC(CC(C)C)C(O)CC(=O)O)C(C)C)C(C)C (stereo not drawn) (library stock concentration (final ~1000-fold dilution): 10 mM),NF-kB SEAP reporter activity,RAW-Dual [2]; agonist: LPS (TLR4) 0.1 ug/mL,0.983
same,NF-kB SEAP reporter activity,RAW-Dual [2]; [5],0.596
same,NF-kB SEAP reporter activity,RAW-Dual [2]; [6],1
same,NF-kB SEAP reporter activity,RAW-Dual [2]; [7],0.967
CCOCc1nc2c(N)nc3ccccc3c2n1CC(C)(C)O,NF-kB SEAP reporter activity,"RAW-Dual [1]; library stock concentration (final ~1000-fold dilution): 3.2 mM, agonist: Imiquimod (TLR7) […]",1.27
same,NF-kB SEAP reporter activity,"RAW-Dual [1]; library stock concentration (final ~1000-fold dilution): 3.2 mM, agonist: MPLA (TLR4) […]",2.17
CCOCc1nc2c(N)nc3ccccc3c2n1CC(C)(C)O (library stock concentration (final ~1000-fold dilution): 3.2 mM),NF-kB SEAP reporter activity,RAW-Dual [2]; agonist: LPS (TLR4) 0.1 ug/mL,3.55
same,NF-kB SEAP reporter activity,RAW-Dual [2]; [5],1.69
same,NF-kB SEAP reporter activity,RAW-Dual [2]; [6],0.415
same,NF-kB SEAP reporter activity,RAW-Dual [2]; [7],0.673
CC(=O)NC1C(NC(=N)N)C=C(C(=O)O)OC1C(O)C(O)CO (stereo not drawn),NF-kB SEAP reporter activity,RAW-Dual [1]; [8],0.917
same,NF-kB SEAP reporter activity,RAW-Dual [1]; [9],1.03
CC(=O)NC1C(NC(=N)N)C=C(C(=O)O)OC1C(O)C(O)CO (stereo not drawn) (library stock concentration (final ~1000-fold dilution): 10 mM water),NF-kB SEAP reporter activity,RAW-Dual [2]; agonist: LPS (TLR4) 0.1 ug/mL,1.37
same,NF-kB SEAP reporter activity,RAW-Dual [2]; [5],1.17
same,NF-kB SEAP reporter activity,RAW-Dual [2]; [6],1.19
same,NF-kB SEAP reporter activity,RAW-Dual [2]; [7],1.07
CC1CN(CC(=O)Nc2ccc3c(c2)Cc2cccc(-c4cc(=O)cc(N5CCOCC5)o4)c2S3)CC(C)O1 (stereo not drawn),NF-kB SEAP reporter activity,RAW-Dual [1]; [3],1.54
same,NF-kB SEAP reporter activity,RAW-Dual [1]; [4],2.82
CC1CN(CC(=O)Nc2ccc3c(c2)Cc2cccc(-c4cc(=O)cc(N5CCOCC5)o4)c2S3)CC(C)O1 (stereo not drawn) (library stock concentration (final ~1000-fold dilution): 10 mM),NF-kB SEAP reporter activity,RAW-Dual [2]; agonist: LPS (TLR4) 0.1 ug/mL,5.33
same,NF-kB SEAP reporter activity,RAW-Dual [2]; [5],0.922
same,NF-kB SEAP reporter activity,RAW-Dual [2]; [6],1.36
same,NF-kB SEAP reporter activity,RAW-Dual [2]; [7],1.99
O=c1cc(-c2cccc3c2Sc2ccccc2S3)oc(N2CCOCC2)c1 (library stock concentration (final ~1000-fold dilution): 10 mM),NF-kB SEAP reporter activity,RAW-Dual [2]; agonist: LPS (TLR4) 0.1 ug/mL,2.66
same,NF-kB SEAP reporter activity,RAW-Dual [2]; [5],0.715
same,NF-kB SEAP reporter activity,RAW-Dual [2]; [6],0.748
same,NF-kB SEAP reporter activity,RAW-Dual [2]; [7],0.948
